The source of these data is PubChem BioAssay (NCATS).

The structures appear in SMILES notation. Inconclusive results are not listed. Entries that show only a call come without a potency. Values without a mark were called inactive. Activity calls are given as the source filed them. The call rests on the fitted dose curve; in most records, active means well fitted inhibition curve with a large enough effect; inconclusive means small, poorly fitted or top-dose-only effect; inactive means no such curve, though single readings can be large or run the other way.

For the assay, the system named is Zika virus NS2B-NS3 protease (linked construct). Put plainly: Primary screen NINDS Rhodamine qHTS for Zika virus inhibitors (AID 1347160). Further: nearly all actives have a fitted effect of over 55% in size. The note with it: purified NS2B-NS3 protease, Rhodamine110 substrate fluorescence; series mostly up to 57.1 µM. In short, it runs like this:
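Percent inhibition, normalized to uninhibited and enzyme-free controls, is fitted to a 4-parameter Hill equation. Fluorescence change comes from a 15-min cleavage of 1.5 microM bis-peptide Rhodamine110 substrate by 25 nM linked NS2B-NS3 at room temperature.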
(In general: qHTS replaces the single test concentration by a dilution series.)
`COC(=O)/C=C/C12COC(C)(C)C1C(O)C(OC(C)=O)C1(C)C2CCC2(C)C(c3ccoc3)OC(=O)C3OC321` (stereo not given): the Potency entry is “inactive”.

As for `CC(C)[C@@H]1C(=O)N(S(C)(=O)=O)[C@@H]2CCN(C(=O)/C=C/CN3CCCCC3)[C@H]21`, the Potency result was “inactive”.

On to `C=C[C@H]1CN2CC[C@H]1C[C@@H]2C(O)c1ccnc2ccc(OC)cc12` (stereo not given in full), for which the Potency entry was “inactive”.

Regarding `CCn1cc(NC(=S)Nc2cc(Cl)ccc2OC)c(C(N)=O)n1`, the Potency result was “inactive”.

As to `CCn1c(=O)c(-c2ccn[nH]2)cc2c(C)nc(N)nc21`, the Potency result was “inactive”.

In the case of `CN[C@H](CC(C)C)C(=O)N[C@H]1C(=O)N[C@@H](CC(N)=O)C(=O)N[C@H]2C(=O)N[C@H]3C(=O)N[C@H](C(=O)N[C@H](C(=O)O)c4cc(O)cc(O)c4-c4cc3ccc4O)[C@H](O[C@H]3C[C@](C)(N)[C@@H](O)[C@H](C)O3)c3ccc(c(Cl)c3)Oc3cc2cc(c3O[C@@H]2O[C@H](CO)[C@@H](O)[C@H](O)[C@H]2O[C@H]2C[C@](C)(NCc3ccc(-c4ccc(Cl)cc4)cc3)[C@@H](O)[C@H](C)O2)Oc2ccc(cc2Cl)[C@H]1O`, the Potency entry was “inactive”.

Regarding `C=C1C(OC2OCC(O)C(O)C2O)CC2C(C)(C)C(O)CCC2(C)C1CC/C(C)=C\CO` (stereo not given), the Potency entry was “inactive”.

For `COc1ccc2nc(S(=O)(=O)Cc3ncc(C)c(OC)c3C)[nH]c2c1`, the Potency entry was “inactive”.

Regarding `COc1ccc(CN2C(=O)C(=O)c3cc(S(=O)(=O)N4CCC[C@H]4COc4cccnc4)ccc32)cc1`, the Potency result is “inactive”.

`CC12CCC3c4ccc(O)cc4CCC3C1CC(OC1OC(C(=O)O)C(O)C(O)C1O)C2O` (stereo not given): the Potency result is “inactive”.

Consider `O=C(CC(c1ccccc1)c1ccccc1)N1CCN(C(c2ccccc2)c2ccccc2)CC1`, for which the Potency entry is “inactive”.

`NC(=O)C(CCC(F)(F)F)N(Cc1ccc(-c2ncon2)cc1F)S(=O)(=O)c1ccc(Cl)cc1` (stereo not given): the Potency entry was “inactive”.

In the case of `CC[C@H]1OC(=O)[C@H](C)[C@@H](O[C@H]2C[C@@](C)(OC)[C@@H](O)[C@H](C)O2)[C@H](C)[C@@H](O[C@@H]2O[C@H](C)C[C@H](N(C)C)[C@H]2O)[C@](C)(O)C[C@@H](C)C(=O)[C@H](C)[C@H]2OC(=O)O[C@@]21C`, the Potency result was “inactive”.

On to `COc1ccc([C@H]2CNC(=O)C2)cc1OC1CCCC1`, for which the Potency entry is “inactive”.

For the molecule `C=C1CCC[C@]2(C)CC[C@@H](C(=C)C(=O)O)[C@H](O)[C@@H]12`, the Potency result is “inactive”.

`C[C@@H]1O[C@@H](O[C@H]2[C@H](O)[C@@H](O)[C@H](OC[C@H]3O[C@@H](OC(=O)[C@]45CCC(C)(C)C[C@H]4C4=CCC6[C@@]7(C)CC[C@H](O[C@@H]8OC[C@H](O)[C@H](O[C@@H]9O[C@H](CO)[C@@H](O)[C@H](O)[C@H]9O)[C@H]8O)[C@@](C)(CO)C7CC[C@@]6(C)[C@]4(C)CC5)[C@H](O)[C@@H](O)[C@@H]3O)O[C@@H]2CO)[C@H](O)[C@H](O)[C@H]1O` (stereo not given in full): the activity change, negative = inhibition is 3.05% [at 10.7 µM].

In the case of `COc1ccc(C2(O)c3ccccc3NC(=O)C2O)cc1` (stereo not given), the Potency entry is “inactive”.

For the molecule `COC(=O)N[C@H](C(=O)N1[C@@H]2CC[C@@H](C2)[C@H]1c1nc2ccc(-c3ccc4c(c3)C(F)(F)c3cc(-c5cnc([C@@H]6CCC7(CC7)N6C(=O)[C@@H](NC(=O)OC)C(C)C)[nH]5)ccc3-4)cc2[nH]1)C(C)C`, the Potency entry is “inactive”.

On to `CC(=O)N1CCc2ccc(O)c(OC3OC(COC4OCC(O)(CO)C4O)C(O)C(O)C3O)c2C1Cc1ccc(O)cc1` (stereo not given), for which the Potency entry was “inactive”.

For `O=C(COc1cccc2c(=O)[nH]ccc12)c1ccccc1`, the Potency entry was “inactive”.

In the case of `C=C1CN(Cc2ccc(C(=O)Nc3ccccc3N)cc2)C(=O)c2ccccc21`, the Potency result was “inactive”.

Regarding `Cc1c2cc(c(C(=O)O)c1C)OC1OC(C(O)C(O)C1O)C(O)C(O)C1OC(O2)C(O)C(O)C1O` (stereo not given), the Potency entry is “inactive”.

With `CN1CCN(Cc2ccc(-c3cnc4[nH]cc(-c5ccc6[nH]ccc6c5)c4c3)cc2)CC1`, the Potency entry was “inactive”.

For `CC1(C)CC[C@]2(C(=O)O[C@@H]3O[C@H](CO[C@@H]4O[C@H](CO)[C@@H](O)[C@H](O)[C@H]4O[C@@H]4O[C@H](CO)[C@@H](O)[C@H](O)[C@H]4O)[C@@H](O)[C@H](O[C@@H]4O[C@H](CO)[C@@H](O)[C@H](O)[C@H]4O)[C@H]3O)CC[C@]3(C)C(=CCC4[C@@]5(C)CC[C@@H](O)[C@@](C)(C(=O)O[C@@H]6O[C@H](CO)[C@@H](O)[C@H](O)[C@H]6O)C5CC[C@]43C)[C@@H]2C1` (stereo not given in full), the outcome was “inactive [at 10.7 µM]”.

Regarding `CC[C@H]1OC(=O)[C@](C)(F)C(=O)[C@H](C)[C@@H](O[C@@H]2O[C@H](C)C[C@H](N(C)C)[C@H]2O)[C@](C)(OC)C[C@@H](C)C(=O)[C@@H](C)[C@H]2N(CCCCn3cc(-c4cccc(N)c4)nn3)C(=O)O[C@]12C`, the Potency result is “inactive”.
